Assay results reported in PubChem BioAssay (EPA / NIEHS).
Results filed as inconclusive are left out. Activity calls are given as the source filed them. The calls were made as follows, unless noted: active = hit-call score of the fitted dose curve at least 0.9, where 1 is the maximum; inactive = score below 0.9.

Columns and labels:
[1] = ATG_NFI_CIS: Attagene CIS-FACTORIAL HepG2 Assay for human Nuclear Factor I (NFI) (AID 2282989); conditions: HepG2 cis-regulatory reporter, NFI response element transcription; actives raise or lower the signal
Method in brief: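 Multiplexed cis-reporter system in human HepG2 cells reports native TF activity as reporter mRNA induction 24 h post-dose. Fragments labelled with 6-FAM, HpaI-digested and resolved by capillary electrophoresis; activity fitted both directions versus DMSO.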

[2] = target: Myc proto-oncogene protein (Homo sapiens) (UniProt P01106); assay: ATG_Myc_CIS: Attagene CIS-FACTORIAL HepG2 Assay for human Myelocytomatosis (Myc) Proto-Oncogene Transcription Factor (AID 2282990); conditions: HepG2, Attagene cis-reporter transcription factor activity; actives raise or lower the signal
Method in brief: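 HepG2 cells transiently transfected with multiple cis-promoter-driven reporter transcription units, so endogenous TF activity is read. After 24 h compound exposure, reporter mRNA was quantified by RT-PCR, 6-FAM labelling, HpaI digestion and capillary electrophoresis; bidirectional fit versus DMSO.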

[3] = ATG_NRF2_ARE_CIS: Attagene CIS-FACTORIAL HepG2 Assay for human Nuclear Factor Erythroid 2 Related Factor 2 (NFR2) response to Antioxidant Response Elements (ARE) (AID 2282992); conditions: HepG2 Attagene ARE/NRF2 reporter, transcription factor activity; actives raise or lower the signal;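 as to AC50: reporter mRNA level measured by RT-PCR and capillary electrophoresis fluorescence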
Method in brief: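 Multiplexed reporter mRNA profiling in HepG2 after a 24 h chemical exposure. Curves fitted in both directions relative to DMSO negative control.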

[4] = target: Cellular tumor antigen p53 (Homo sapiens) (UniProt P04637); assay: ATG_p53_CIS: Attagene CIS-FACTORIAL HepG2 Assay for human p53 Transcription Factor (AID 2282994); conditions: HepG2 p53 cis-element reporter, Attagene mRNA; actives raise or lower the signal
Method in brief: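 Multiplexed reporter mRNA assay in human HepG2 liver cells; cis-regulated units report endogenous factor activity. Values come from bidirectional curve fitting against DMSO negative control after 24 h treatment.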

[5] = target: human Peroxisome Proliferator-activated Receptor delta (PPARd), PPARD (gene 5467) (UniProt Q03181); assay: ATG_PPARd_TRANS: Attagene TRANS-FACTORIAL HepG2 Assay for human Peroxisome Proliferator-activated Receptor delta (PPARd) (AID 2283002; active = hit-call score of the fitted dose curve at least 0.9, where 1 is the maximum)
Method in brief: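 HepG2 cells transiently transfected with multiplexed GAL4-UAS reporter units and exogenous chimeric NR-Gal4 proteins; 24 h compound exposure. Reporter mRNA measured by RT-PCR, 6-FAM labelling, HpaI digestion and capillary electrophoresis; gain of signal versus DMSO.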

[6] = target: Nuclear receptor subfamily 1 group I member 2 (Homo sapiens) (UniProt O75469); assay: ATG_PXR_TRANS: Attagene TRANS-FACTORIAL HepG2 Assay for human Pregnane X Receptor (PXR) (AID 2283008; active = hit-call score of the fitted dose curve at least 0.9, where 1 is the maximum)
Method in brief: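 Measures mRNA induction of a GAL4-UAS-driven reporter in human HepG2 cells transiently expressing PXR fused to Gal4, following 24 h treatment. DMSO served as negative control and baseline.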

[7] = ATG_Oct_MLP_CIS: Attagene CIS-FACTORIAL HepG2 Assay for human Octamer-Binding Transcription Factor (Oct) (AID 2282993); conditions: HepG2 Attagene cis-factorial Oct reporter, mRNA; actives raise or lower the signal
Method in brief: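 After 24 h compound exposure, transfected HepG2 cells were lysed for total RNA; reporter-specific cDNA was PCR-amplified, fluorescently labelled and sized by capillary electrophoresis. Bidirectional curve fitting used DMSO as baseline.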

[8] = target: human Peroxisome Proliferator-activated Receptor alpha (PPARa), PPARA (gene 5465) (UniProt Q07869); assay: ATG_PPARa_TRANS: Attagene TRANS-FACTORIAL HepG2 Assay for human Peroxisome Proliferator-activated Receptor alpha (PPARa) (AID 2283001; active = hit-call score of the fitted dose curve at least 0.9, where 1 is the maximum)
Method in brief: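 HepG2 cells transiently transfected with multiplexed GAL4-UAS reporter units and chimeric NR-Gal4 constructs were dosed for 24 h. Reporter mRNA was measured by RT-PCR with fluorescent labelling and capillary electrophoresis; gain of signal fitted against DMSO.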

[9] = target: Peroxisome proliferator-activated receptor gamma (Homo sapiens) (UniProt P37231); assay: ATG_PPARg_TRANS: Attagene TRANS-FACTORIAL HepG2 Assay for human Peroxisome Proliferator-activated Receptor-gamma (PPARg) (AID 2283007; active = hit-call score of the fitted dose curve at least 0.9, where 1 is the maximum)
Method in brief: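 Gain-of-signal endpoint relative to DMSO, derived from reporter mRNA levels quantified by RT-PCR and capillary electrophoresis. Cells were HepG2 transiently expressing a chimeric NR-Gal4 construct with GAL4-UAS reporters, exposed to chemicals for 24 h.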

[10] = target: human RAR-related Orphan Receptor beta (RORb), RORB (gene 6096) (UniProt Q92753); assay: ATG_RORb_TRANS: Attagene TRANS-FACTORIAL HepG2 Assay for human RAR-related Orphan Receptor beta (RORb) (AID 2283010; active = hit-call score of the fitted dose curve at least 0.9, where 1 is the maximum)
Method in brief: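 HepG2 cells were transiently transfected with multiplexed GAL4-UAS reporter units expressing chimeric nuclear receptor–GAL4 proteins, then dosed for 24 h. Reporter mRNA was quantified by RT-PCR with fluorescent labelling and capillary electrophoresis; gain of signal was fitted relative to DMSO.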

[11] = target: human Retinoic Acid Receptor gamma (RARg), RARG (gene 5916) (UniProt P13631); assay: ATG_RARg_TRANS: Attagene TRANS-FACTORIAL HepG2 Assay for human Retinoic Acid Receptor gamma (RARg) (AID 2283009; active = hit-call score of the fitted dose curve at least 0.9, where 1 is the maximum)
Method in brief: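 HepG2 cells transiently transfected with multiplexed reporter units expressing chimeric RARg-GAL4 and GAL4-UAS-driven reporters; 24 h compound exposure. Reporter mRNA quantified by RT-PCR with fluorescent labelling and capillary electrophoresis; gain-of-signal fitted relative to DMSO baseline.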

[12] = ATG_NF_kB_CIS: Attagene CIS-FACTORIAL HepG2 Assay for human Nuclear Factor Kappa B (NF-kB) (AID 2282991); conditions: HepG2 Attagene cis-factorial NF-kB reporter mRNA; actives raise or lower the signal
Method in brief: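 Measures mRNA induction of an NF-kB-responsive cis-element reporter in HepG2 cells transfected with multiple reporter units, sampled 24 h post-dosing; quantified by fluorescence after RT-PCR and capillary electrophoresis, fitted for activation or inhibition against DMSO.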

[13] = BSK_3C_TissueFactor: BioMAP Diversity Plus: 3C Assay for Tissue Factor Biomarker Activity (AID 2282997); conditions: BioMAP 3C HUVEC, tissue factor biomarker readout; actives raise or lower the signal
Method in brief: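 Primary human umbilical vein endothelial cells in the 3C system were exposed to test chemical for 24 h, then Tissue Factor measured by ELISA. Activity was fitted bidirectionally against DMSO as negative control and baseline.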

[14] = BSK_3C_uPAR: BioMAP Diversity Plus: 3C Assay for Urokinase-type plasminogen activator receptor (uPAR) Biomarker Activity (AID 2282998); conditions: BioMAP 3C HUVEC, uPAR biomarker ELISA; actives raise or lower the signal
Method in brief: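 Values derive from bidirectional curve fitting relative to DMSO, which served as baseline of activity. uPAR was measured by ELISA in human umbilical vein endothelial primary cultures 24 h after compound addition.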

[15] = BSK_3C_VCAM1: BioMAP Diversity Plus: 3C Assay for Vascular cell adhesion molecule 1 (VCAM1) Biomarker Activity (AID 2282999); conditions: BioMAP 3C HUVEC, VCAM1 ELISA, cytokine-stimulated; actives raise or lower the signal
Method in brief: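 Human umbilical vein endothelial cells were dosed with compound for 24 h, after which cell-surface VCAM-1 was quantified by ELISA. Bidirectional curve fitting used DMSO as negative control and activity baseline.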

[16] = BSK_4H_Eotaxin3: BioMAP Diversity Plus: 4H Assay for Eotaxin 3 Biomarker Activity (AID 2283000); conditions: primary human endothelial cells (HUVEC); actives raise or lower the signal;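 as to outcome: CCL26 protein level quantified by ELISA in parallel with SRB cytotoxicity check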
Method in brief: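 HUVEC, 24 h post-dose, ELISA for Eotaxin-3/CCL26. Gain or loss of signal fitted bidirectionally vs DMSO baseline.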

[17] = read-out: Intercellular Adhesion Molecule 1 (ICAM1), ICAM1 (gene 3383); assay: BSK_3C_ICAM1: BioMAP Diversity Plus: 3C Assay for Intercellular Adhesion Molecule 1 (ICAM1) Biomarker Activity (AID 2283003); conditions: primary human endothelial cells (HUVEC); actives raise or lower the signal
Method in brief: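 Primary human umbilical vein endothelial cells in the BioMAP 3C system were exposed to chemicals for 24 h, then ICAM-1 was quantified by ELISA. Activity was fitted bidirectionally against the DMSO negative control baseline.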

[18] = BSK_3C_Proliferation: Cell Proliferation Assessment in the BioMAP Diversity Plus: 3C Assay (AID 2283006); conditions: primary human endothelial cells (HUVEC);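 as to AC50: potency may reflect either rise or fall in cell number versus DMSO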
Method in brief: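 Human umbilical vein endothelial cells were grown sub-confluent and exposed to chemical for 48 h, then fixed with 10% TCA and stained with 0.1% sulforhodamine B; absorbance at 560 nm gave relative cell number, fitted bidirectionally against DMSO baseline.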

[19] = target: human Retinoic Acid Receptor beta (RARb), RARB (gene 5915) (UniProt P10826); assay: ATG_RARb_TRANS: Attagene TRANS-FACTORIAL HepG2 Assay for human Retinoic Acid Receptor beta (AID 2283004; active = hit-call score of the fitted dose curve at least 0.9, where 1 is the maximum)
Method in brief: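 HepG2 cells transiently transfected with multiplexed GAL4-UAS reporter units expressing chimeric NR–Gal4 fusions; 24 h compound exposure. Reporter mRNA quantified by RT-PCR, 6-FAM labelling, HpaI digestion and capillary electrophoresis; gain-of-signal fitted against DMSO baseline.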

Chain of Nuclear receptor subfamily 1 group I member 2 (Homo sapiens) (O75469 whole entry, looked up, the tested form may be a part): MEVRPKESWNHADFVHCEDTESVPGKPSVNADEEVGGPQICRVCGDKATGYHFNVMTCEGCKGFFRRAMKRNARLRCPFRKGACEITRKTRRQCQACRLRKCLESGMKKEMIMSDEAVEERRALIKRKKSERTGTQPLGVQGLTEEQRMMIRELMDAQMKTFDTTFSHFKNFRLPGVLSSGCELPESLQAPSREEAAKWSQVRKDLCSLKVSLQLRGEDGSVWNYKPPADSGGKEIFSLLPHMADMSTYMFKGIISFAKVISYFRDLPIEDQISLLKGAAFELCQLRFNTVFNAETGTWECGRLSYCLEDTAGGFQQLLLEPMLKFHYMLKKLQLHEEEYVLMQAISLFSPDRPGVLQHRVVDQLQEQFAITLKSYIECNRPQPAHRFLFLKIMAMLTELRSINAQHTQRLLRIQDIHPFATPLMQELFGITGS
Chain of human Peroxisome Proliferator-activated Receptor alpha (PPARa), PPARA (gene 5465) (Q07869 whole entry, looked up, the tested form may be a part): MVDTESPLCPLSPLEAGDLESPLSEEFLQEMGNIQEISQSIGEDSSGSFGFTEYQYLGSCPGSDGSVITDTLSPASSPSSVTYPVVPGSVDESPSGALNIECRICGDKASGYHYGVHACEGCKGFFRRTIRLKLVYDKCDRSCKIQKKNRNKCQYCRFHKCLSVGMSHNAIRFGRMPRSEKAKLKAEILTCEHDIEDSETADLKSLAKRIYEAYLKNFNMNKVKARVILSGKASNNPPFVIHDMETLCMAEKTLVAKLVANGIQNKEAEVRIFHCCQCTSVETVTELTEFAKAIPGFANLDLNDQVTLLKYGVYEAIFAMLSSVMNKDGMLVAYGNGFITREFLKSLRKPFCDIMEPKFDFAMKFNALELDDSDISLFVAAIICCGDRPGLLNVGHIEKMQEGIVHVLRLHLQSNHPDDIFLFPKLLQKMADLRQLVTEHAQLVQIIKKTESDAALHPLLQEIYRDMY
Chain of Peroxisome proliferator-activated receptor gamma (Homo sapiens) (P37231 whole entry, looked up, the tested form may be a part): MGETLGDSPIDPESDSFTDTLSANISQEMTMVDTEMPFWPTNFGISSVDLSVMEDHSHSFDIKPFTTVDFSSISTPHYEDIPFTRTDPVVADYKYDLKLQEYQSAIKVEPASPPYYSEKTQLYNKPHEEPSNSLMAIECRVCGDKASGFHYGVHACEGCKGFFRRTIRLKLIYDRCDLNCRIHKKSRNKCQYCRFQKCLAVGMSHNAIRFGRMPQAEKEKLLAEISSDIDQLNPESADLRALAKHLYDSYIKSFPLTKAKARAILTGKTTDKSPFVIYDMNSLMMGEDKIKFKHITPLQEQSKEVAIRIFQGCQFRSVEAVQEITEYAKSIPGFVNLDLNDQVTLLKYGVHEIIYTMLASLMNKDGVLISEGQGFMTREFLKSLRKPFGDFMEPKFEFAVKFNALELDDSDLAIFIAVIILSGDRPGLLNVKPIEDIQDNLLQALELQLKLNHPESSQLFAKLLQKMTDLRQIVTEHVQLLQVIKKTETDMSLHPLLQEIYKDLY
Chain of human RAR-related Orphan Receptor beta (RORb), RORB (gene 6096) (Q92753 whole entry, looked up, the tested form may be a part): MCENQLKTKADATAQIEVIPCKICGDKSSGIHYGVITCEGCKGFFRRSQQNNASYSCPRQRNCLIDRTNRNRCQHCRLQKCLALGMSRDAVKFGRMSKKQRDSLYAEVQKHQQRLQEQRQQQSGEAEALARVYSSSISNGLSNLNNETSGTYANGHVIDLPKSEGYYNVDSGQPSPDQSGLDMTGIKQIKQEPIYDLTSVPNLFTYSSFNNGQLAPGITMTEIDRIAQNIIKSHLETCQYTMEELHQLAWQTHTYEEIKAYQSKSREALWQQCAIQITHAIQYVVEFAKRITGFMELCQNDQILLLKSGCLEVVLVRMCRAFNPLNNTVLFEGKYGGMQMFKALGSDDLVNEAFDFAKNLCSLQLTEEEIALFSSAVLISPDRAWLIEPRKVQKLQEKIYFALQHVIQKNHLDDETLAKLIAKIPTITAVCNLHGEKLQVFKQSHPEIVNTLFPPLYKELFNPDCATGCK
Chain of human Peroxisome Proliferator-activated Receptor delta (PPARd), PPARD (gene 5467) (Q03181 whole entry, looked up, the tested form may be a part): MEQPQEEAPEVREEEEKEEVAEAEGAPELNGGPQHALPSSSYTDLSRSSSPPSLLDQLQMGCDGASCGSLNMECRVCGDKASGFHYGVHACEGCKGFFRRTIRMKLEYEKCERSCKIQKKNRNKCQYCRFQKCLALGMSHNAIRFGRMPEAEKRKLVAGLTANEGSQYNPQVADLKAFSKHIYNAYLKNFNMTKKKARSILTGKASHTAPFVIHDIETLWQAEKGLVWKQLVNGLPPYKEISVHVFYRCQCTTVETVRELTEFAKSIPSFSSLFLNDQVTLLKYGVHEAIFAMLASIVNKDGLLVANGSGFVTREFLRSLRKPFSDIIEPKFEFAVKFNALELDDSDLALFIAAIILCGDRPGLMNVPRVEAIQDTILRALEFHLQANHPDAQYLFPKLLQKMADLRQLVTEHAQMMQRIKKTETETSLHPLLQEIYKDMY
Chain of Myc proto-oncogene protein (Homo sapiens) (P01106 whole entry, looked up): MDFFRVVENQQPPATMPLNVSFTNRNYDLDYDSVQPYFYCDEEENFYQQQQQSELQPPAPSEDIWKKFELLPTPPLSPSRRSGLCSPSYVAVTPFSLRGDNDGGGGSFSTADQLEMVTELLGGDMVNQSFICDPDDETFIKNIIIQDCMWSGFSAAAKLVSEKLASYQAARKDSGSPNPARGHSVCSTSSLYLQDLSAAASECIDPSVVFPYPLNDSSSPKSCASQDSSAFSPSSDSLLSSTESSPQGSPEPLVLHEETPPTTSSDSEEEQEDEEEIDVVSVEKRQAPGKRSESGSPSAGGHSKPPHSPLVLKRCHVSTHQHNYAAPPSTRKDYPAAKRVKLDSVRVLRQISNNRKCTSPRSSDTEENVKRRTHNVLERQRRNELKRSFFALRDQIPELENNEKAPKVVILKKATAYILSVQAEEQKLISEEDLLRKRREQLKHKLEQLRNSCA
Chain of Cellular tumor antigen p53 (Homo sapiens) (P04637 whole entry, looked up): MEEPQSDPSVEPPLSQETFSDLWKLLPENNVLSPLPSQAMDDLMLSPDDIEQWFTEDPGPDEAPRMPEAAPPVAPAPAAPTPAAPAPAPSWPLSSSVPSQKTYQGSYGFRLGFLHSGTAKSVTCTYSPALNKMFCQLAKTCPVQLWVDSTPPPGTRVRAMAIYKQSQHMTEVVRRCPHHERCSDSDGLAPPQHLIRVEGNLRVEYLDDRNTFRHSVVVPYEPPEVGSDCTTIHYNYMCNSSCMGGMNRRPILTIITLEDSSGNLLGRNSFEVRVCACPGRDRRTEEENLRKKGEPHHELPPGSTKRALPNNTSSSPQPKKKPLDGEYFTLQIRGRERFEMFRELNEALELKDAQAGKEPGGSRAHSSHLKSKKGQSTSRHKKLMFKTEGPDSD
Chain of human Retinoic Acid Receptor beta (RARb), RARB (gene 5915) (P10826 whole entry, looked up, the tested form may be a part): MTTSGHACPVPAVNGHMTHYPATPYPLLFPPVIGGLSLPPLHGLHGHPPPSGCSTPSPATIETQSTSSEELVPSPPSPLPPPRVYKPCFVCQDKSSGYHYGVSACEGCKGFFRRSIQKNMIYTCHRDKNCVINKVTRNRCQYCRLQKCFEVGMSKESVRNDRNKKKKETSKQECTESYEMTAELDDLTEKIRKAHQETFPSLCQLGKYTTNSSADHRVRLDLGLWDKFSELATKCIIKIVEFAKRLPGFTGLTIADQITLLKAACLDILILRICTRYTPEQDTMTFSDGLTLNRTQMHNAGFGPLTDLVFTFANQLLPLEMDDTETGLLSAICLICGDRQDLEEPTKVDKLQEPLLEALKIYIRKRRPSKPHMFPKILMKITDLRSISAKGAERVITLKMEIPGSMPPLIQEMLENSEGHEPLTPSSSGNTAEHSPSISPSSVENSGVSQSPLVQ
Chain of human Retinoic Acid Receptor gamma (RARg), RARG (gene 5916) (P13631 whole entry, looked up, the tested form may be a part): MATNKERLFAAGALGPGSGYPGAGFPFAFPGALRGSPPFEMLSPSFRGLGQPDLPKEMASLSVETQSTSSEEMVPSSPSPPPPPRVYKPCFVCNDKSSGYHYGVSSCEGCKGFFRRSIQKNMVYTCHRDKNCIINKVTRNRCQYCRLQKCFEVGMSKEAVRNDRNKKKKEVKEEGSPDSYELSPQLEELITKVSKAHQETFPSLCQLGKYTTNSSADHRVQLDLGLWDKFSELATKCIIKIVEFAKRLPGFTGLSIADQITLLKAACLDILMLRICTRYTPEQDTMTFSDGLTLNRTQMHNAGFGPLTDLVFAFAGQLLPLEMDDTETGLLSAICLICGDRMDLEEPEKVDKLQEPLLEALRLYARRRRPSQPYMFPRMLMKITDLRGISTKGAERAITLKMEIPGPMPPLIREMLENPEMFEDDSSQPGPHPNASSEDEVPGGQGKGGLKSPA

With `CC1(C)[C@H](C(=O)OCc2cccc(Oc3ccccc3)c2)[C@@H]1C=C(Cl)Cl` the outcome [1] was “inactive”, the outcome [2] was “inactive” and the outcome [3] was “inactive”. The outcome [4] was “inactive”, the outcome [5] was “inactive” and the outcome [6] was “inactive”.
With `CCCCCCC#CC(=O)OC` the outcome [1] was “inactive”, the outcome [2] was “inactive” and the AC50 [3] was 21.6 µM (active). The outcome [7] was “inactive”, the outcome [8] was “inactive” and the outcome [5] was “inactive”. The AC50 [9] was 5.61 µM (active), the outcome [6] was “inactive” and the outcome [10] was “inactive”.
In the case of `CC(=O)OCc1ccc2c(c1)OCO2`, the outcome [1] is reported as “inactive”, the outcome [2] is reported as “inactive” and the outcome [3] is reported as “inactive”. For the same compound, the outcome [7] was “inactive”, the outcome [4] was “inactive” and the outcome [8] was “inactive”. The outcome [6] was “inactive” and the outcome [10] was “inactive”.
With `COc1ccnc(CS(=O)c2nc3cc(OC(F)F)ccc3[nH]2)c1OC` (centres undefined) the outcome [1] was “inactive”, the outcome [2] was “inactive” and the AC50 [3] was 59.4 µM (active). For the same compound, the outcome [7] was “inactive”, the outcome [5] was “inactive” and the outcome [6] was “inactive”. The outcome [10] was “inactive”.
With `CCCCCNCCCCC` the outcome [1] was “inactive”, the outcome [2] was “inactive” and the outcome [3] was “inactive”. For the same compound, the outcome [7] was “inactive”, the outcome [4] was “inactive” and the outcome [6] was “inactive”. The outcome [11] was “inactive”.
With `NCCCN1CCOCC1` the outcome [1] was “inactive”, the outcome [2] was “inactive” and the outcome [3] was “inactive”. The outcome [7] was “inactive”, the outcome [8] was “inactive” and the outcome [5] was “inactive”.
For `CCc1c(C)cc(N)c(CC)c1N`, the outcome [1] was “inactive”, the outcome [12] was “inactive” and the outcome [3] was “inactive”. The outcome [7] was “inactive”, the outcome [4] was “inactive” and the outcome [13] was “inactive”. The outcome [14] was “inactive”, the outcome [15] was “inactive” and the outcome [16] was “inactive”. The outcome [8] was “inactive”, the outcome [17] was “inactive” and the outcome [18] was “inactive”. For the same compound, the outcome [9] was “inactive” and the AC50 [6] was 100 µM (active).
With `CC(=O)OCC=Cc1ccccc1` the outcome [1] was “inactive”, the outcome [2] was “inactive” and the AC50 [3] was 34.9 µM (active). The outcome [7] was “inactive”, the outcome [4] was “inactive” and the AC50 [9] was 9.38 µM (active). For the same compound, the outcome [6] was “inactive”.
With `CCOC(=S)SSC(=S)OCC` the outcome [1] was “inactive”, the outcome [2] was “inactive” and the outcome [3] was “inactive”. For the same compound, the outcome [7] was “inactive”, the outcome [4] was “inactive” and the outcome [9] was “inactive”.
With `CC(C)(COC(=O)c1ccccc1)COC(=O)c1ccccc1` the outcome [1] was “inactive”, the outcome [2] was “inactive” and the outcome [3] was “inactive”. For the same compound, the outcome [7] was “inactive”, the AC50 [13] was 11.4 µM (active) and the AC50 [14] was 34 µM (active). For the same compound, the outcome [15] was “inactive”, the AC50 [16] was 29.5 µM (active) and the outcome [8] was “inactive”. The outcome [5] was “inactive”, the outcome [17] was “inactive” and the AC50 [18] was 22.2 µM (active). The outcome [9] was “inactive” and the outcome [6] was “inactive”.
For `CC1(C)[C@H]2CC[C@]1(C)[C@H](O)C2`, the outcome [1] was “inactive”, the outcome [2] was “inactive” and the outcome [3] was “inactive”. For the same compound, the outcome [7] was “inactive”, the outcome [4] was “inactive” and the outcome [5] was “inactive”. The outcome [6] was “inactive” and the outcome [10] was “inactive”.
With `CCN(CC)c1ccc2c(-c3ccccc3C(=O)O)c3ccc(=[N+](CC)CC)cc-3oc2c1` the outcome [1] was “inactive”, the outcome [2] was “inactive” and the AC50 [3] was 36.7 µM (active). For the same compound, the outcome [7] was “inactive”, the outcome [4] was “inactive” and the outcome [5] was “inactive”. For the same compound, the AC50 [6] was 0.335 µM (active).
For `OCCOc1cccc(OCCO)c1`, the outcome [1] was “inactive”, the outcome [12] was “inactive” and the outcome [3] was “inactive”. The outcome [5] was “inactive”, the outcome [19] was “inactive” and the outcome [9] was “inactive”. For the same compound, the outcome [6] was “inactive”.
With `C[Si](O[Si](C)(C)C)O[Si](C)(C)C` the outcome [1] was “inactive”, the outcome [12] was “inactive” and the outcome [3] was “inactive”. The outcome [7] was “inactive”, the outcome [4] was “inactive” and the outcome [5] was “inactive”. For the same compound, the outcome [9] was “inactive” and the outcome [6] was “inactive”.
